From PubChem BioAssay
hgDAF-12 ag – agonists of H. glycines DAF-12 nuclear receptor | HEK293 GAL4-hgDAF12 UAS-luciferase reporter, agonist luminescence; normalized to butyrate control | activation, % at 6.8 µM | hit rate 1.8% among 370,000 | AID 687014;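 active = activation above a cutoff set at the mean of all screened compounds plus 3 SD, cut at about 10% in these data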;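 note: 0% = DMSO wells and 100% = sodium butyrate wells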
ssDAF12 agonist – S. stercoralis DAF-12 activation, primary screen; HEK293 ssDAF-12/GRIP1 lit1-tk-luc reporter, luminescence; % of 3 µM dafachronic acid response; activation, % at 6.8 µM; hit rate 1% among 370,000; AID 652126;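 active = activation above the mean over all tested compounds plus 3 SD, cut at about 0.9% in these data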;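 note: 0% = DMSO-only wells and 100% = 3 µM delta7-dafachronic acid wells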
DAX1 StAR inh – blocks DAX1 repression of SF-1 activated StAR promoter. HEK293T StAR-luciferase reporter, SF-1/DAX-1 repression relief. inhibition, % at 6.8 µM. hit rate 1.1% among 370,000;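 active = inhibition above the mean over all tested compounds plus 3 SD, cut at about 3.6% in these data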;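 note: 0% = DAX-1 cells with DMSO and 100% = cells lacking DAX-1 with DMSO; higher inhibition means more luminescence from relief of DAX-1 repression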
Wnt bcat act – activates Wnt/beta-catenin signaling in a reporter cell assay; activation, % at 9.35 µM; AID 743398; hit rate 1.2% among 300,000; activator, plate reader; in the data active = activation above about 30%, passing the limit was not always enough;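 note: 0% = neutral control wells and 100% = positive control wells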
hcDAF-12 act – activators of H. contortus DAF-12 nuclear receptor; HEK293 hcDAF-12 lit1-tk-luc reporter, luminescence; 0% DMSO, 100% Δ7-dafachronic acid; activation, % at 6.8 µM; hit rate 1.4% among 370,000;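 active = activation above the mean of all tested compounds plus 3 SD, cut at about 5.5% in these data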;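 note: 100% = response to 3 µM Δ7-dafachronic acid high control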
esBAF inh – SWI/SNF esBAF complex inhibition | mouse ES cells, Bmi1-luciferase knock-in reporter, 24 h; 100% = twice the neutral-well signal | reporter increase, % at 12.5 µM | hit rate 2% among 350,000; in the data active = activation above about 40%;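 note: 0% = median of the plate's neutral control wells and 100% = double that signal; a rise in the Bmi1 reporter signal indicates esBAF inhibition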
LXRb hcDAF ctr – counter-screen for hcDAF-12 agonists: agonists of human LXR-beta. activation, % at 6.8 µM. HEK293 Gal4-LXR tk-luc reporter, luminescence, 24 h; normalized: DMSO 0%, positive control 100%. 3,400 tested, under 10 active. AID 743027. shares compounds with hcDAF-12 act;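 active = mean percent activation of the reporter above a cutoff set as the average over tested compounds plus their standard deviation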
Target sequence (P55055 whole entry, looked up, the tested form may be a part): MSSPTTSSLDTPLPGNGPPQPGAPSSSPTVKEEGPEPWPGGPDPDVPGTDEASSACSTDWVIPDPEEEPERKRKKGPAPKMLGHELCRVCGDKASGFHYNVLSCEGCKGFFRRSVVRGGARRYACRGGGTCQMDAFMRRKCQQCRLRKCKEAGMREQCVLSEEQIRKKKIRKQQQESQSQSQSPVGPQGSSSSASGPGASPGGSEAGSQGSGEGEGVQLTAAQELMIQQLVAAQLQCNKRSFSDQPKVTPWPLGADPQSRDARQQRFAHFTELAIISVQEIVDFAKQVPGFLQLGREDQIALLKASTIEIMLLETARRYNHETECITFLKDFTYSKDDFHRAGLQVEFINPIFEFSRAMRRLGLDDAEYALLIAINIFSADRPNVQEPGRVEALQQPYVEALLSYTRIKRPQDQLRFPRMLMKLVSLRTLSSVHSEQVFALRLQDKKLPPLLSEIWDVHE
hcDAF12 ag – hcDAF-12 agonism, confirmation assay; shares compounds with hcDAF-12 act; HEK293 hcDAF-12 lit1-tk-luc reporter, luminescence; % of Δ7-dafachronic acid response; activation, % at 6.8 µM; hit rate 61% among 3,400; AID 743032;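 active = mean activation across triplicate tests above the threshold derived from the earlier primary screen, cut at about 5.5% in these data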;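 note: 0% = DMSO only wells and 100% = 3 µM Δ7-dafachronic acid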
An asterisk follows results filed as active; nt = not tested or not shown. An excerpt weighted towards active compounds, which were near 4.2% of everything screened.

SMILES | hgDAF-12 ag | ssDAF12 agonist | DAX1 StAR inh | Wnt bcat act | hcDAF-12 act | esBAF inh | LXRb hcDAF ctr | hcDAF12 ag
Cc1ccc2sc(-c3ccc(NC(=O)CCN4C(=O)c5ccccc5C4=O)cc3)nc2c1 | 8.8 | 0.8 | 2.3 | 73.1* | 10.0* | nt | 1.9 | 9.0*
CCOC(=O)c1[nH]c2ccc(Br)cc2c1NC(=O)CNC | 1.8 | 0.1 | -0.1 | 7.7 | 9.9* | 11.8 | -0.1 | 4.9
Nc1cc2[nH]c(=O)c3ccccc3c2cc1Br | 2.8 | 1.1* | 3.7* | -2.5 | 9.7* | -7.7 | 0.0 | 9.3*
Cc1cccc(/C(N)=N/OC(=O)c2ccc(F)cc2)c1 | 12.6* | 0.8 | 2.4 | 28.8 | 7.2* | nt | 0.7 | 3.4
O=C(O)[C@@H]1CCCN1C(=O)c1ccccc1N1C(=O)[C@@H]2Cc3c([nH]c4ccccc34)C(c3cccc(Cl)c3)N2C1=O (stereo partly specified) | 2.3 | -0.3 | 1.1 | -1.3 | 8.8* | 1.4 | -0.3 | 3.6
COc1ccccc1C(=O)NC(=S)Nc1cccnc1Cl | 5.0 | 1.2* | 1.2 | -6.3 | 8.1* | -71.6 | 1.7 | 19.5*
Cc1cc(C[n+]2cc(Cl)ccc2N)c2ncccc2c1 | 5.8 | -1.8 | -0.5 | -0.6 | -1.0 | 0.3 | nt | nt
Cc1cc(C)cc(C(=O)Oc2cc(C)[nH]c(=O)c2[N+](=O)[O-])c1 | 0.1 | -1.4 | 0.0 | 0.1 | 8.5* | -0.9 | -0.2 | 1.0
CC1Cc2nc(SCC(=O)NCc3ccccc3)n(Cc3ccccc3)c(=O)c2S1 (stereo unspecified) | -1.7 | -1.0 | -1.2 | 1.9 | 1.5 | 0.1 | nt | nt
COC(=O)c1cc2c(s1)-c1ccccc1OC2 | 3.9 | 0.0 | 1.0 | 8.5 | 8.9* | 35.6 | 0.3 | 3.1
Cc1noc(C)c1NC(=O)Nc1ccc2c(c1)CC(=O)N([C@@H](C)CO)C[C@@H](C)[C@H](CN(C)C(=O)Nc1ccc3c(c1)OCO3)O2 | nt | nt | nt | nt | nt | -3.0 | nt | nt
CCOc1ncccc1C(=O)Nc1ccc2c(c1)OCO2 | 2.0 | -1.2 | 0.1 | 3.0 | -1.5 | nt | nt | nt
CC(=O)/C=C/c1ccc2ccccc2n1 | 1.8 | -1.0 | -1.9 | nt | 8.2* | nt | 0.0 | 0.6
COc1cnn(-c2ccc(Br)cc2)c(=O)c1SCc1ccccc1 | 4.4 | -0.7 | 0.9 | -0.6 | 1.5 | nt | nt | nt
CO[C@@H]1CN(C)C(=O)c2ccc(NC(=O)c3ccc(Oc4ccccc4)cc3)cc2OC[C@H](C)NC[C@H]1C | nt | nt | nt | nt | nt | -1.1 | nt | nt
CSc1nc(O)c(/C=C2\C=Nc3ccccc32)[nH]1 | 10.3 | 0.3 | 1.1 | 23.4 | 12.1* | nt | 0.2 | 10.5*
N#C/C(=C\c1cn(-c2ccccc2)nc1-c1cc2ccccc2o1)c1nc2ccccc2[nH]1 | 6.5 | -0.3 | 1.2 | nt | 6.6* | nt | -0.1 | 0.6
CCCN(C)C[C@H]1OCCCC[C@H](C)Oc2ccc(NC(=O)c3ccccc3)cc2C(=O)N([C@@H](C)CO)C[C@H]1C | nt | nt | nt | nt | nt | 2.5 | nt | nt
O=C(N/N=C/c1coc2ccccc2c1=O)c1cccc([N+](=O)[O-])c1 | 0.8 | -0.5 | 0.7 | 2.1 | 1.0 | -2.4 | nt | nt
O=C(CSc1nccc2ccccc12)N1CCN(c2ccccn2)CC1 | 2.4 | -0.5 | 2.7 | 1.2 | 8.2* | 4.2 | -0.3 | 0.6
CCN(CC)c1ccc(NC(=O)c2c(OC)cccc2OC)c(C)c1 | -2.9 | -1.4 | -0.6 | 2.9 | -1.9 | -7.3 | nt | nt
CCC(=O)Nc1ccc2c(c1)OC[C@@H](C)N(Cc1ccccc1)C[C@H](C)[C@H](OC)CN(C)C2=O | nt | nt | nt | nt | nt | 3.2 | nt | nt
O=C1CCC(=O)N1c1ccc(-c2nc3ccccc3s2)cc1 | 4.4 | 0.1 | 2.7 | 1.0 | 7.3* | -71.1 | 1.7 | 9.5*
N#C/C(=C/c1ccc(N2CCCCC2)cc1)c1cccc(F)c1 | 6.6 | -0.9 | 1.0 | 33.4* | 8.8* | 66.2* | 0.8 | 1.8
Cc1ccc2nc(-c3ccco3)c(CC3CCCCC3)n2c1 | nt | nt | nt | nt | nt | -2.0 | nt | nt
SMILES | hgDAF-12 ag | ssDAF12 agonist | DAX1 StAR inh | Wnt bcat act | hcDAF-12 act | esBAF inh | LXRb hcDAF ctr | hcDAF12 ag
O=C(Nc1ccc2c(c1)[C@H]1C[C@H](CC(=O)N3CCc4ccccc4C3)O[C@@H](CO)[C@H]1O2)NC1CCCC1 | nt | nt | nt | nt | nt | 7.4 | nt | nt
Nc1nc(-c2ccccc2)cc(N2CCCCC2)n1 | -1.7 | -0.4 | -0.3 | nt | -0.2 | -6.5 | nt | nt
Cc1ccc(Nc2nc3ccccc3o2)cc1F | 11.8* | 0.6 | 4.0* | 30.8* | 7.3* | 14.1 | 0.7 | 5.2
Oc1oc(-c2ccccc2)nc1C=Nc1cccc2ccccc12 | 3.1 | -0.1 | -0.7 | 0.0 | 11.5* | 3.5 | 0.0 | 5.2
CC1=CC(=O)c2ccccc2C1=O | 1.1 | 0.6 | -0.3 | 2.3 | 3.0 | -6.3 | nt | nt
CC(=O)/C(=N\Nc1ccccc1)Sc1nncn1C | 2.1 | 0.2 | 0.4 | nt | 8.4* | nt | -0.1 | 3.2
Cc1ccc(Nc2nc(N)nc(CSC(=S)N3CCOCC3)n2)cc1 | 8.9 | -0.3 | 1.9 | nt | 2.2 | -12.4 | nt | nt
CCCCn1c(O)c2n(c1=O)Cc1ccccc1N=C2c1ccc(C)cc1 | 0.3 | 0.1 | 0.7 | -1.3 | 7.3* | -8.3 | -0.1 | 3.5
O=C(Nc1cccc2ccccc12)c1ccccc1Cl | 0.9 | -0.8 | -0.5 | 1.2 | 1.6 | 7.8 | nt | nt
c1cncc(Cc2cc3ccccc3[nH]2)c1 | -0.5 | -0.5 | -0.3 | nt | 3.9 | nt | nt | nt
